Only a sample is shown.
aSyn UTR act: Activators via SNCA 5'UTR binding, MLPCN. alpha-synuclein 5'UTR reporter, activators screen. activity score, % (tested at 7.5 µM), hits read low. 300,000 compounds, 7.1% hits; in the data active = activity score below about -60%
A number is an active result; n = inactive.

SMILES | aSyn UTR act
Cc1ccc(NC(=O)c2ccc(OC(=O)COc3ccc(Cl)cc3C)cc2)cc1 | -79
O=C(CC1OC(=O)c2ccccc21)c1ccco1 (stereo not drawn) | -75
O=C(NCSc1ccccc1)c1ccccc1 | -94
Clc1ccc(Nc2nc(-c3ccncc3)cs2)cc1 | -85.4
O=c1c2[nH]c3cccc(Cl)c3c2ncn1CC1CCCO1 (stereo not drawn) | -79.5
O=C(/C=C/c1cccnc1)c1cccc(O)c1 | -88
Brc1ccc2nc(-c3cccs3)c(NCC3CCCO3)n2c1 (stereo not drawn) | -174.9
CC(=O)N(C)c1ccc(NC(=O)c2ccco2)cc1 | -80.0
N=C1N(/N=C/c2ccccc2)C(=Nc2ccccc2)C(=S)N1c1ccccc1 | -185.8
CCCCOc1ccc(C2CCC(C(C)=O)C(C)C2)cc1 (stereo not drawn) | -169
Nc1c(C(=O)c2ccc(Br)s2)oc2ccccc12 | -149.4
O=C(NCc1ccco1)Nc1ccc(Br)cc1Cl | -170.4
CC(C)OC(=O)/C(=C\c1ccc2c(c1)c1ccccc1n2C)NC(=O)c1ccccc1 | -112.8
CCCC(=NCCc1c(C)[nH]c2ccccc12)C1=C(O)CC(c2ccccc2)CC1=O (stereo not drawn) | n
COCCCNC(=O)COc1ccc(Br)cc1Cl | -146
Clc1ccc(-c2nnc(-c3ccccc3Cl)o2)cc1 | -82.0
Cc1ccccc1-n1nc(C)c2c(C(=O)NN)cc(-c3ccncc3)nc21 | n
Cc1ccc(-c2ccc(/C=N/O)o2)cc1[N+](=O)[O-] | -66.1
COc1cc(N)ccc1C(=O)O | -76.0
Cc1sc(NC(=O)c2ccc(Br)s2)c(C(N)=O)c1C | -225
COc1ccc2cc(-c3csc(-c4cccnc4)n3)ccc2c1 | -250.9
CCN(CC)CCNc1nc2cc(OC)c(OC)cc2c2nc(-c3ccccc3)nn12 | -72.8
CN(N=Nc1cccc([N+](=O)[O-])c1)c1ccccc1 | -108
COc1cc(OC)cc(-c2nc(-c3ccc(Br)cc3)no2)c1 | -164.0
CC(=O)Nc1nc(-c2ccccc2)ns1 | -108
SMILES | aSyn UTR act
Cc1cccc(CSc2cn(CC(=O)N3CCOCC3)c3ccccc23)c1 | -130
Cc1ccc(Cl)cc1Nc1nc(-c2sc(NC(=O)c3cccc(Cl)c3)nc2C)cs1 | -201
CC(=O)n1nc(-c2ccc(Cl)cc2)nc1NCc1ccco1 | -117.2
O=[N+]([O-])c1ccccc1CSc1nnc2ccccn12 | -121
C/C(=N/OCc1ccc(Br)cc1)c1ccccn1 | -122.7
CC(C)c1ccc(NC(=O)C(=O)C2C(=O)Nc3ccccc32)cc1 (stereo not drawn) | -101.4
COc1ccc(OC(=O)Nc2ccccc2)cc1 | -92.2
CC(=O)c1ccc2c(c1)Cc1cc(C(C)=O)ccc1-2 | -125
O=[N+]([O-])c1ccc(CSc2nc3ccccc3[nH]2)cc1 | -114
O=C(NCC1CCCO1)c1cc(-c2ccc(Cl)cc2Cl)on1 (stereo not drawn) | -164
COc1cc(OC)cc(C(=O)Nc2ccc(NC(=O)c3ccco3)c(C)c2)c1 | -123
O=c1sc(Nc2ccccc2)nc2ccsc12 | -111
CC(=O)Nc1ccccc1C(=O)C(=O)Nc1ccc(C)c(F)c1 | -264
Cc1ccc(C)c(OCc2cc(C(=O)N3CCN(C(=O)c4ccco4)CC3)no2)c1 | -113
COc1ccc(C(=O)Nc2cc(C)on2)c(OC)c1 | -141
NC(=O)C1CCN(c2ccc3c(c2)S(=O)(=O)c2ccccc2C3=O)CC1 | -63
COc1ccc(-n2nc([N+](=O)[O-])c(=NCc3cccnc3)n2O)cc1 | -121.0
O=C(N/N=C\c1cccc(Cl)c1)c1n[nH]c2c1CCCC2 | -151.8
Cc1ccc(OC(=O)c2sc3ncn(C)c(=O)c3c2C)cc1 | -120
c1ccc2nc(-c3nccs3)ccc2c1 | -126.1
Cc1c(C(=O)N2CCN(C)CC2)oc2ccc(Br)cc12 | -103.6
Cc1nc2ccc(NC(=O)Cc3cccc(F)c3)cc2s1 | -80
COc1cccc(/C=C/C(=O)c2c(O)cc(C)oc2=O)c1O | -111
CCn1c(SCc2ccc(OC)cc2)nnc1-c1ccncc1 | -106
Cc1nn(Cc2ccc(F)cc2)c2sc(C(=O)Nc3ccc(N4CCOCC4)cc3N3CCOCC3)cc12 | n
SMILES | aSyn UTR act
COc1ccc(C(C#N)=C2C=CC(=NO)C=C2)cc1 | -148
COc1ccc2[nH]c3c(NCCCOC(C)C)ncnc3c2c1 | -138
C(=C/c1nccc2c1[nH]c1ccccc12)/c1ccc2c(c1)OCO2 | -131.6
O=C(Nc1ccc2nc(-c3ccc(Br)o3)[nH]c2c1)c1ccco1 | -106
COc1cc(/C=C2/SC(=S)N(CC3CCCO3)C2=O)ccc1O (stereo not drawn) | -95.2
COc1ccc(C(CC(=O)Nc2ccccn2)N2Cc3ccccc3C2=O)cc1 (stereo not drawn) | -113.4
CC1CCN(c2ccc3c(c2)S(=O)(=O)c2ccccc2C3=O)CC1 | -140
COc1cc([C@@H]2c3cc4c(cc3[C@H](O)[C@H]3COC(=O)[C@H]23)OCO4)cc(OC)c1OC | n
Cc1cccn2cc(-c3ccc(F)cc3)nc12 | -88
O=[N+]([O-])c1cnc(Nc2ccc(Cl)cn2)c([N+](=O)[O-])c1 | -129
COc1ccc2c(COC(=O)c3n[nH]c4ccccc34)cc(=O)oc2c1 | -180.4
CN(C)/C=C/C(=O)c1cnc(-c2ccccc2Cl)s1 | -127.5
CCCCOc1ccc(CSc2nncn2N)cc1 | -86
Oc1ccc(CN2CCc3ccccc3C2)c2cccnc12 | n
COc1ccc(-c2ccc3oc(-c4ccsc4)cc3c2)cc1 | -140
CC(=O)c1c(C)nc(-c2ccc(Cl)cc2)nc1N=CN(C)C | -128.1
COc1ccc2cc3cc(C(=O)NC(C)C)oc3nc2c1 | -142
Cc1ccc(OCCCn2c(CO)nc3ccccc32)cc1 | -62.1
Cc1ccc(C(=O)/C=C2/NC(=O)CS2)cc1 | -102.8
O=C(/C=C/c1ccc(O)cc1)c1ccccc1 | -118
O=C(Nc1ccc2c(c1)nc1n2CCN(Cc2ccccc2)C1)c1cccs1 | -91.4
CC(C)c1ccc(C2C3CSCC=C3C(C#N)=C(N)C2(C#N)C#N)cc1 (stereo not drawn) | -83.7
CCOc1ccc(NC(=O)Cn2ncc3ccccc32)cc1 | -129.3
COC1=C(Nc2ccc(OC)cc2)C(=O)c2ccccc2C1=O | -161.5
O=C(Nc1ccccc1)N(C1=NCCCCS1)c1cccc2ccccc12 | -84.8
SMILES | aSyn UTR act
O=c1[nH]c2ccccc2nc1/C=C(\O)c1cccs1 | -174
O=C(NCc1ccccc1)c1c[nH]c2cc3c(cc2c1=O)OCCO3 | -183
CCOc1ncccc1C(=O)Nc1nc(SC)ns1 | -108
CCOc1ccc(C(=O)NCc2cccs2)cc1 | -105
COc1ccc(C2CC(c3ccccc3)=NN2C(=O)c2cccs2)cc1 (stereo not drawn) | -92.2
CN1CCN(CC/C=C2/c3ccccc3Sc3ccc(S(=O)(=O)N(C)C)cc32)CC1 | -97.5
CC(=NC1CC1)C1=C(O)c2ccccc2C1=O | -177.0
CCOC(=O)N/N=C/C=C/c1ccccc1 | -105
Cc1nn(C)c(C)c1CNC(=O)Nc1ccc(Cl)cc1 | -88.7
Cn1ccc(C(=O)Nc2ccc(Br)cc2Br)n1 | -79.3
Cc1cccc(COc2ccc(/C=N/NC(=O)c3nnn(-c4nonc4N)c3COc3ccc(F)cc3)cc2)c1 | -158.7
CCn1nccc1C(=O)Nc1ccc(C)c(C)c1 | -178
O=c1cnnc(N/N=C/c2ccccn2)[nH]1 | n
CC1CCC(C(C)C)C(OC(=O)Cn2c(-c3ccccc3)[n+](C)c3ccccc32)C1 (stereo not drawn) | n
O=C(NCCc1ccccc1)C(=O)Nc1nccs1 | -83.9
CN1CCC(=NNc2ncnc3sc4c(c23)CCCC4)CC1 | -82.4
